The text below walks through data of PubChem BioAssay.

A short description of test [1]: small molecules captured by biotinylated probe aFSTL3 – biochemical, small-molecule microarray, fluorescence 635/667, stem cell growth factor project, primary screen (AID 1064).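 Note: measures binding of the biotinylated anti-FSTL3 antibody to printed compounds.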 The note with it: higher = more signal.
The nature of test [2]: binders from COS7 lysate, DM2A8 probe, primary screen, torsin A project, cell lysate, small-molecule microarray, fluorescence 635/667 (AID 1065). The settings on record: higher = more signal, COS7 lysate expressing mutant human TOR1A.
Test [3] in a line: small molecules captured by biotinylated probe aFGF2 – biochemical, small-molecule microarray, fluorescence 635/667, stem cell growth factor project, primary screen (AID 1067).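 Note: measures binding of biotinylated aFGF2 protein to printed compounds on slides; z-score merges feature fluorescence and signal-to-noise across triplicate slides.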 The note with it: higher = more signal.
A short description of test [4]: small molecules captured by biotinylated probe aFGF10 – biochemical, small-molecule microarray, fluorescence 635/667, stem cell growth factor project, primary screen (AID 1071).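 Note: score merges 667 nm spot intensity and signal to noise from triplicate slides.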 The settings on record: higher = more signal.
The target in test [5] is Neurogenic locus notch homolog protein 2 (Homo sapiens) (UniProt Q04721). Nature of the test: small molecules binding Notch2 protein – biochemical, small-molecule microarray, 635 nm fluorescence, stem cell growth factors, primary screen (AID 1073). The settings on record: higher = more signal.
The target of test [6] is Pro-neuregulin-1, membrane-bound isoform (Homo sapiens) (UniProt Q02297). Nature of the test: small molecules binding neuregulin-1 protein – biochemical, small-molecule microarray, fluorescence 635/667, psychiatric disease protein project, primary screen (AID 1075).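 Note: score combines 667 nm spot fluorescence with signal to noise.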 The settings on record: NRG1 binding, 635 nm fluorescence, higher = more signal.
Test [7] deals with Neuregulin-1 EGF-like domain. Nature of the test: small molecules binding NRG1 EGF domain – biochemical, small-molecule microarray, 635 nm fluorescence, primary screen (AID 1081).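 Note: binding of the protein to compounds printed on small-molecule microarray slides.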 The settings on record: higher = more signal.
Test [8] is described as follows: FRG1 expression reporter modulators in myotubes – cell-based, C2C12 myotubes, firefly/Renilla luciferase, luminescence, FRG1 inhibition for FSHD, primary screen (AID 1084). The settings on record: FRG1 promoter luciferase, higher = more signal, called active from +8 up or from −8 down.
Test [9] in a line: small molecules captured by biotinylated probe aFST – biochemical, small-molecule microarray, fluorescence 635/667, stem cell growth factor project, primary screen (AID 1086).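 Note: score merges 667 nm fluorescence with signal-to-noise of each printed compound spot.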 The settings on record: higher = more signal.
The nature of test [10]: binders of probe aHhip on microarray, primary screen, stem cell growth factor project, biochemical, small-molecule microarray, fluorescence 635/667 (AID 1087).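 Note: score merges spot fluorescence at 667nm with spot signal to noise ratio.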 The settings on record: higher = more signal.
Test [11] relates to PRMT1 (protein arginine N-methyltransferase 1). Nature of the test: small molecules binding arginine methyltransferase PRMT1 – biochemical, small-molecule microarray, 635 nm fluorescence, primary screen (AID 1088).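 Note: binding of Prmt1 protein to compounds spotted on small-molecule microarray slides.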 The settings on record: higher = more signal.
Test [12] in a line: growth effects on S. cerevisiae YJM789 – YJM789 clinical isolate, OD600, 24 h, basal, primary screen (AID 1089).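 Note: growth of clinical yeast isolate S. cerevisiae YJM 789 seeded 1000 cells per well; test concentration not given here.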 The note with it: higher = more signal, called active from +8 up or from −8 down.
A short description of test [13]: S. pombe growth modifiers, basal conditions – strain 972, OD600, 24 h, no modulator, primary screen (AID 1090).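 Note: basal condition with compound alone and no growth modifier present; test concentration not given here.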 The note with it: S. pombe 972 growth, higher = more signal, called active from +8 up or from −8 down.
Test [14] is described as follows: budding yeast growth modifiers under rapamycin – strain BY4716, OD600, 96 h, primary screen (AID 1091). Note: test concentration not given here. The settings on record: S. cerevisiae BY4716 + rapamycin, higher = more signal, called active from +8 up or from −8 down.
Test [15] addresses Torsin-1A-interacting protein 2 (Homo sapiens) (UniProt Q8NFQ8). Nature of the test: small molecules binding lysate-expressed LULL1 – cell lysate, human LULL1 lysate, 635/667 nm fluorescence, primary screen (AID 1092).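 Note: probe is lysate of COS7 cells overexpressing human LULL1; score merges per-feature 667 nm fluorescence with signal-to-noise.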 The note with it: small-molecule microarray, hLULL1 lysate binding, 635 nm fluorescence; higher = more signal.
Test [16] is described as follows: optical density change of DRC41 E. coli – strain DRC41, OD650, 24 h, E. coli filamentation project, primary screen (AID 1093).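 Note: MC1000 strain lacking acrAB efflux and sulA so SOS filamentation is blocked; test concentration not given here.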 The note with it: E. coli DRC41 growth, higher = more signal, called active from +8 up or from −8 down.
Test [17] is described as follows: probe aLefty2 binding to arrayed compounds – biochemical, biotinylated probe, 635/667 nm fluorescence, primary screen (AID 1094).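 Note: score merges spot fluorescence near 667 nm with spot signal-to-noise ratio.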 The settings on record: small-molecule microarray, higher = more signal.
Test [18] concerns Noggin (protein binding on small-molecule microarray). Nature of the test: small molecules binding Noggin protein – biochemical, 635/667 nm fluorescence, primary screen (AID 1095).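 Note: score merges 667 nm feature fluorescence with signal to noise over triplicate slides.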 The settings on record: 635 nm fluorescence, higher = more signal.
The target in test [19] is Neurogenic locus notch homolog protein 3 (Homo sapiens) (UniProt Q9UM47). Nature of the test: small molecules binding NOTCH3 protein – biochemical, 635/667 nm fluorescence, primary screen (AID 1096). The note with it: small-molecule microarray, 635 nm fluorescence, higher = more signal.
The nature of test [20]: probe aEGFR binding to arrayed compounds – biochemical, biotinylated probe, 635/667 nm fluorescence, primary screen (AID 1097).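 Note: probe is a biotinylated anti-EGFR antibody binding compounds printed on slides; score combines fluorescence near 667 nm and signal to noise of each spot.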 The note with it: small-molecule microarray, higher = more signal.

The source made the active and inactive calls.

Pro-neuregulin-1, membrane-bound isoform (Homo sapiens), sequence (Q02297 whole entry, looked up, the tested form may be a part, canonical isoform): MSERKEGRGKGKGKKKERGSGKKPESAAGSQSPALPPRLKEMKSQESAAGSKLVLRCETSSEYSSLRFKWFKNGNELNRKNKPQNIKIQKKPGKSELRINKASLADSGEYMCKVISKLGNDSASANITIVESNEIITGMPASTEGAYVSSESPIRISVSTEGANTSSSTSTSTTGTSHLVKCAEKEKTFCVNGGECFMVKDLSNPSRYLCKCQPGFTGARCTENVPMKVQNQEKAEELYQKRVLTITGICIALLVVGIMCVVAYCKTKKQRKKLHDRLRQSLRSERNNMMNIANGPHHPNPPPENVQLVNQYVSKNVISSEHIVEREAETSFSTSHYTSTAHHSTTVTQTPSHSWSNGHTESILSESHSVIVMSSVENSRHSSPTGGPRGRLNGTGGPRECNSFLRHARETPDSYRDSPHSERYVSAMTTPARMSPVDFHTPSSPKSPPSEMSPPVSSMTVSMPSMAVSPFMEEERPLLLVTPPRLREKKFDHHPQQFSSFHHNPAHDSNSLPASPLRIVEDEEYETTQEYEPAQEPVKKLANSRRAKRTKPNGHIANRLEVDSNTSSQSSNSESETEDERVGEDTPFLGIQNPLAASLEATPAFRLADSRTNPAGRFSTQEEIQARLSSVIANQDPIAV
Torsin-1A-interacting protein 2 (Homo sapiens), sequence (Q8NFQ8 whole entry, looked up): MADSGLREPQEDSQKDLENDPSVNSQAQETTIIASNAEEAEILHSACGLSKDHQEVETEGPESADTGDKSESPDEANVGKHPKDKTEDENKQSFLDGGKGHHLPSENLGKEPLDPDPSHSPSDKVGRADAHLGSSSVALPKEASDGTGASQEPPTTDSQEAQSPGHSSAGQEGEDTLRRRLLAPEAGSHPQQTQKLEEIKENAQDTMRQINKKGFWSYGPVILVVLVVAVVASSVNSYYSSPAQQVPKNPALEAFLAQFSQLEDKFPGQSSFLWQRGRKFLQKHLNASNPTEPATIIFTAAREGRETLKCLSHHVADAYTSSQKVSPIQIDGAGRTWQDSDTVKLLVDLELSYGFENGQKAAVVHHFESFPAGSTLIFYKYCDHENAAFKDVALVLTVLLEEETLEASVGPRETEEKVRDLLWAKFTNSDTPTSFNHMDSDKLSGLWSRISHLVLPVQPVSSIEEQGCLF
Neurogenic locus notch homolog protein 2 (Homo sapiens), sequence (Q04721 whole entry, looked up, canonical isoform): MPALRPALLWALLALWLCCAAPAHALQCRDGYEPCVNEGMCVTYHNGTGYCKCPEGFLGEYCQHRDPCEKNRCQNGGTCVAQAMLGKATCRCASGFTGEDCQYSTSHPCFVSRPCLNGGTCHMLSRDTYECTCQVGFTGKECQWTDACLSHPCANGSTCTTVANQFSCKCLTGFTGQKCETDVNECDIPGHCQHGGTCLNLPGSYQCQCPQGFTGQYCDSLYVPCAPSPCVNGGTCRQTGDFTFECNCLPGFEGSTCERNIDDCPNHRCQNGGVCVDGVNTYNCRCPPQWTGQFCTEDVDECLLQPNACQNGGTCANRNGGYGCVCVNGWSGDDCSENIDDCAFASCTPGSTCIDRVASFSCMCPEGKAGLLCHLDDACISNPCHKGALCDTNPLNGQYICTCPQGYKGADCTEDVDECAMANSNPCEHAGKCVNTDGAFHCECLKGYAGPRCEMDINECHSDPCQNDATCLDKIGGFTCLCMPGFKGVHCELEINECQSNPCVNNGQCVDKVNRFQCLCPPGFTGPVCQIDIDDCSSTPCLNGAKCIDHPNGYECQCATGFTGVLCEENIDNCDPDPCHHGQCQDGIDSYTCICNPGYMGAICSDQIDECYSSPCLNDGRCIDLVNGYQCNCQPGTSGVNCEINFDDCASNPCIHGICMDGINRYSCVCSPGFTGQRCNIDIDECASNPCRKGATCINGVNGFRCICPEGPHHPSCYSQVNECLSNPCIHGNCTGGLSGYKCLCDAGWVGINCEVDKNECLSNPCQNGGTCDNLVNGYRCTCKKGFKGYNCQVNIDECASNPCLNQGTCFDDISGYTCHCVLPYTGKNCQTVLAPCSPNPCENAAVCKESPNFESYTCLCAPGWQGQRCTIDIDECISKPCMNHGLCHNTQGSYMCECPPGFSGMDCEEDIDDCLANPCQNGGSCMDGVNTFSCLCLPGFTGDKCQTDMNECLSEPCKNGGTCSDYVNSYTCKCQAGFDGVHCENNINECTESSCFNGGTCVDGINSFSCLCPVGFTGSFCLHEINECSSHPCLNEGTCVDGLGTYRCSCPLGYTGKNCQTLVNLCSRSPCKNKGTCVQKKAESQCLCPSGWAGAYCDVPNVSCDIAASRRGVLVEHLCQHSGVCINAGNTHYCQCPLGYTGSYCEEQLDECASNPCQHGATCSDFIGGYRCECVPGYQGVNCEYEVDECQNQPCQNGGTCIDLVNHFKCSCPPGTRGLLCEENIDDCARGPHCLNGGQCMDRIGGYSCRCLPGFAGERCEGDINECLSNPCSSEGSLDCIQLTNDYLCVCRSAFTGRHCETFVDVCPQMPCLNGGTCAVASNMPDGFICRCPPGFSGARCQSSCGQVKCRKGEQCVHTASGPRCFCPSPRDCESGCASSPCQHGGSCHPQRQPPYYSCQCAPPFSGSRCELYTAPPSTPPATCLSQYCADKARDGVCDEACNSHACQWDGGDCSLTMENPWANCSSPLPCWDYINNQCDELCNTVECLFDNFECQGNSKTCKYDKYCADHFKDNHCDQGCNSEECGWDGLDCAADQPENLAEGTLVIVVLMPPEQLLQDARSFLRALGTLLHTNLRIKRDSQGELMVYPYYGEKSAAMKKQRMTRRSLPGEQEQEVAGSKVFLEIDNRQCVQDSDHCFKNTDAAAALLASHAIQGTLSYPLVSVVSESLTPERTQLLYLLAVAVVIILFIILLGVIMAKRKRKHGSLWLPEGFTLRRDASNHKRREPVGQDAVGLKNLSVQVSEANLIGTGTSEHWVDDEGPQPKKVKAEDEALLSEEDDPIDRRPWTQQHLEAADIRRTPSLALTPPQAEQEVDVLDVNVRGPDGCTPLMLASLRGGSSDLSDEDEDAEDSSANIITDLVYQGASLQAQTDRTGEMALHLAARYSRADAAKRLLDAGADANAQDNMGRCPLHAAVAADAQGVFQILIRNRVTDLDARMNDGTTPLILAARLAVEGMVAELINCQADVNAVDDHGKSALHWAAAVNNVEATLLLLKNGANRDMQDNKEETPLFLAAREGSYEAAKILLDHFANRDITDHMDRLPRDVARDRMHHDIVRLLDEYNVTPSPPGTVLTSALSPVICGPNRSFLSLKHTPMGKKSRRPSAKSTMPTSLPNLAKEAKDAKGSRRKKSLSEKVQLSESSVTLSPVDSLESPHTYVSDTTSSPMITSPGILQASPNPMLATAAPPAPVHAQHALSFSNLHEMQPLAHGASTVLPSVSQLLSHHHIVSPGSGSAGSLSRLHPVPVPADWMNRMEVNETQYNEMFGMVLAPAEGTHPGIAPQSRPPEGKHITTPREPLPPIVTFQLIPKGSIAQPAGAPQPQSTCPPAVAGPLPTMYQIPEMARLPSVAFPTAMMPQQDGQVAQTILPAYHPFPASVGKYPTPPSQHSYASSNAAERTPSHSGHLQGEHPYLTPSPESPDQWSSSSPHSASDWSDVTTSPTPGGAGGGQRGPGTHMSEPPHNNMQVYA

`COC(=O)[C@@H]1CC[C@H](C)[C@@H](c2ccc(Br)cc2)N1`: the composite z-score was 1.1 in test [1]; -0.288 in test [2]; 0.0499 in [3]; 0.169 in test [4]; -0.208 in test [5]; 0.153 in test [6]. Further, the composite z-score in [7] is -0.201; in [9], -0.155; in test [10], 0.842; in test [11], -2.1; in [15], 1.24; in [17] it was 0.195. Further, the composite z-score was -0.265 in test [18], -1.19 in [19] and -0.044 in test [20]. In addition, the z-score in test [8] was -0.382 (inactive); in [12], 0.826 (inactive); in test [13], 0.771 (inactive); in test [14], 1.08 (inactive); in test [16], 0.532 (inactive).
With `C=CC[C@@H]1C=C[C@H](ON=C[C@@H](NS(=O)(=O)c2ccc(C)cc2)[C@H](C)C=CCC(=O)OC)[C@@H](CO)O1`, the composite z-score is -0.172 in [1]; 0.571 in test [2]; -0.134 in test [3]; 0.2 in test [4]; -0.0681 in test [5]; -0.209 in [6]. Besides, the composite z-score is 0.476 in test [7]; -0.0961 in [9]; 0.289 in [10]; -0.248 in test [11]; 0.324 in [15]; -0.11 in test [17]. Further, the composite z-score in test [18] is 0.659; in test [19], -0.531; in test [20], -0.0715. The z-score in test [8] is -0.0545 (inactive); in test [12], -0.605 (inactive); in test [13], 0.757 (inactive); in test [14], -0.0333 (inactive); in test [16] it was 0.354 (inactive).
With `CCN1C(C)=C(C(=O)OC)[C@@H](c2ccccc2)N2C(=O)[C@](O)(C(=O)OC)CC(C(C)=O)=C12`, the composite z-score in test [1] was -0.619; in test [2], 0.159; in test [3] it was -0.205; in [4], 0.372; in test [5], 0.505; in test [6] it was -0.125. For the same compound, the composite z-score was -0.254 in [7]; 0.101 in test [9]; -0.0618 in test [10]; 0.0774 in test [11]; -0.25 in test [15]; -0.313 in [17]. In addition, the composite z-score is 0.768 in test [18], 0.534 in test [19] and -0.0957 in test [20]. Further, the z-score in test [8] was -1.11 (inactive); in test [12] it was 0.02 (inactive); in test [13] it was -1.13 (inactive); in test [14], 0.712 (inactive); in [16], 0.302 (inactive).
As to `O=C1C2=CC[C@H]3C(=O)N(C4CCCCC4)C(=O)[C@H]3[C@H]2[C@H](O)[C@@H]2O[C@H]12`, the composite z-score was -0.115 in test [1]; -2.14 in test [2]; -0.162 in test [3]; -0.179 in test [4]; -0.423 in test [5]; -0.0738 in [6]. Moreover, the composite z-score was -0.515 in [7]; -0.5 in [9]; -0.164 in test [10]; -0.642 in [11]; 0.821 in test [15]; -0.196 in test [17]. Further, the composite z-score was -0.725 in [18], -1.63 in test [19] and -0.0389 in test [20]. For the same compound, the z-score in test [8] is 11.5 (active); in test [12] it was -0.163 (inactive); in test [13] it was -6.78 (inactive); in [14], -1.25 (inactive); in test [16], -0.391 (inactive).
Take `COC(=O)CC=C[C@@H](C)[C@@H](C=NOC(C)CN1CCCCc2nc(C)c(C)cc21)NS(=O)(=O)c1ccc(C)cc1` (stereo not given in full): the composite z-score is 0.061 in test [1]; 0.751 in test [2]; -0.0422 in [3]; 0.471 in test [4]; 0.318 in test [5]; -0.279 in [6]. In addition, the composite z-score in [7] is -0.776; in [9], 0.38; in [10], 0.0735; in test [11], 0.63; in [15], -0.137; in test [17], 0.0768. For the same compound, the composite z-score was 0.52 in test [18], 0.265 in [19] and -0.0836 in test [20]. Further, the z-score in test [8] was 0.511 (inactive); in test [12], -1.12 (inactive); in test [13], 0.22 (inactive); in test [14], 0.121 (inactive); in test [16] it was 0.86 (inactive).
